From PubChem BioAssay AID886 (National Center for Advancing Translational Sciences (NCATS), 2007)
Where “and” joins values, the source holds several entries; their conditions need not be identical. Equal entries are not always repeated. The campaign covered roughly 73,000 compounds. About 2,500 (3.4%) were called active. Roughly 7% stayed inconclusive and do not appear here. This is one part of a sample in which actives are shown more often than they occur. The call rests on the fitted dose curve; in most records, active means well fitted inhibition curve with a large enough effect; inconclusive means small, poorly fitted or top-dose-only effect; inactive means no such curve, though single readings can be large or run the other way.

Each compound was assayed against 3-hydroxyacyl-CoA dehydrogenase type-2 (Homo sapiens) (UniProt Q99714) (assay: qHTS Assay for Inhibitors of HADH2 (Hydroxyacyl-Coenzyme A Dehydrogenase, Type II)). Conditions: recombinant HADH2, NADH fluorescence, beta-hydroxybutyryl-CoA; series mostly up to 57.1 µM; activity change, negative = inhibition: at the top concentration.
Procedure, shortened: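 Activity measured as NADH fluorescence gain (360/450 nm), taken as the change between first and last reads of a 4-min kinetic run. Conditions: pH 9.0 Tris buffer, 20 nM E. coli-expressed His-tagged enzyme, 1 mM NAD+, 90 uM beta-hydroxybutyryl-CoA; 15-min compound preincubation.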
Further: nearly all actives have a fitted effect of over 60% in size.
On the % scale 0 is the no-effect control and ±100 the full control effect; potency means the concentration at half of the fitted maximal effect.

Sequence of 3-hydroxyacyl-CoA dehydrogenase type-2 (Homo sapiens) (Q99714 whole entry, looked up): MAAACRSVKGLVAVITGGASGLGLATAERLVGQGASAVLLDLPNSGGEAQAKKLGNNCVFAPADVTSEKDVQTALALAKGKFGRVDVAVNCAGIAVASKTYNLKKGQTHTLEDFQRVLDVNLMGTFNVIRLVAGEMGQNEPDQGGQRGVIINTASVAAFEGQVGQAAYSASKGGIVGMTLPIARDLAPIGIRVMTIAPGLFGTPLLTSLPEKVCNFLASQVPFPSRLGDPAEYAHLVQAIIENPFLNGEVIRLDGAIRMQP
Sequence of 3-hydroxyacyl-CoA dehydrogenase type-2 (Homo sapiens) (Q99714 whole entry, looked up): as above

Compound | Potency | activity change, negative = inhibition
CC(C)CC1(C(=O)NCc2ccccn2)C=CCN1C(=O)c1ccccc1 (configuration not stated) | – | 1.17% (inactive)
Cc1nc2c(c(=O)n1Cc1ccco1)c1nc3ccccc3nc1n2Cc1ccccc1 | 25.1 µM (active) | –
c1ccc(-c2cn3cccnc3n2)cc1 | 12.6 µM (active) | –
COc1ccc(OC)c(C(=O)CSc2nnc(-c3cccs3)o2)c1 | 25.1 µM (active) | –
COC(=O)c1ccc(C(NC(=O)OCc2ccccc2)/C(C)=C/[C@@H](C)C(=O)NCc2cc(C)on2)cc1 (some centres not stated) | – | 6.01% (inactive)
O=C(O)CC(C(=O)O)C(CC(=O)O)C(=O)O (configuration not stated) | – | 2.27% (inactive)
Cc1ccc2nc(CC(=O)c3ccc4ccccc4c3)c(=O)[nH]c2c1 | – | 11.5% [at 11.4 µM] (inactive)
Oc1cc2c(cc1O)CN(C(=S)NCCc1ccc(Cl)cc1)CCC2 | 1.58 µM (active) and 631 nM (active) | –
CN1CCc2nc(-c3ccccc3)c(-c3ccccc3)cc2C1 | – | -8.44% [at 11.4 µM] (inactive)
COc1ccccc1CNc1nc(-c2c(C)noc2C)nc2ccccc12 | – | -25.4% (inactive)
CC(=O)OCCC(C)C | – | -0.625% (inactive)
CS(=O)(=O)N1CCC2(CCN(c3ccncc3)CC2)CC1 | inactive | –
Cc1cccc(C(=O)O)c1 | inactive | –
Nc1ccccc1N | – | 1.07% (inactive)
O=C(NCc1ccco1)c1nc2ncccn2n1 | – | -6.29% (inactive)
COc1ccc(N2CCN(C3CC(=O)N(c4ccc5c(c4)OCCO5)C3=O)CC2)cc1 (configuration not stated) | – | 8.93% (inactive)
CCc1cc(=O)oc2cc(C)cc(OC(C)C(=O)O)c12 (configuration not stated) | – | 35.9% (inactive)
N#CC1=C(N)Oc2cc(O)ccc2C1C1CCCCC1 (configuration not stated) | – | 0.41% (inactive)
COc1ccccc1N1CCN(CCN2C(=O)c3ccccc3C(C)(C)C2=O)CC1 | – | 5.74% (inactive)
CCCN(C/C=C\I)[C@@H]1CCc2cccc(O)c2C1 | – | -1.63% (inactive)
Nc1ccc2c3c(cccc13)C(=O)NC2=O | inactive | –
CCOc1ccccc1C1C(C(=O)OC)=CN(C)C=C1C(=O)OC | 31.6 µM (active) | –
CCOc1ccc(-c2nnc3ccc(SC)nn23)cc1 | – | 9.93% (inactive)
N[C@H](C(=O)O)c1ccc(C(=O)O)c(O)c1 | 31.6 µM (active) | –
COc1ncc2nc(-c3ccc(Cl)cc3)c(=O)n(-c3ccccc3)c2n1 | – | 0.99% (inactive)

Compound | Potency | activity change, negative = inhibition
c1n[nH]c(NCc2ccc3c(c2)OCO3)n1 | – | 3.73% (inactive)
CCCC[C@@H]1C[C@H]1C(NC(=O)c1ccco1)c1ccc(C(=O)OC)cc1 (some centres not stated) | – | -7.3% (inactive)
Cn1c(-c2ccco2)nc2cc3ccccc3cc21 | 31.6 µM (active) | –
C1CCC2OC2C1 (configuration not stated) | – | -5.38% (inactive)
O=C(Nc1nncs1)c1ccccc1NS(=O)(=O)c1cccs1 | 31.6 µM (active) | –
CC(NCCO)C(=O)C12CC3CC(CC(C3)C1)C2 (configuration not stated) | 31.6 µM (active) | –
CCOC(=O)c1cc2ccccc2nc1C | – | 3.8% (inactive)
O=C(Nc1nc(-c2ccc3c(c2)OCO3)cs1)c1ccncc1 | – | 1.46% (inactive)
Cc1cccc(-n2c(N)c(C(=O)N3CCN(C)CC3)sc2=S)c1 | 0.631 µM (active) | –
COc1ccc(C(=O)n2nc(-c3ccc(C)cc3)nc2N)cc1OC | 31.6 µM (active) | –
C=CC(=C)CCC=C(C)C | – | 6.01% (inactive)
CCOC(=O)CCc1c(C)c2ccc(OCc3nn[nH]n3)c(C)c2oc1=O | 25.1 µM (active) | –
CN1CCN(c2ncc3nc(-c4ccc(Cl)cc4)c(=O)n(-c4ccccc4)c3n2)CC1 | – | 43.8% (inactive)
Oc1c(CN2CCOCC2)ccc(CN2CCOCC2)c1O | 0.316 µM (active) | –
Nc1cc(=O)nc(SCc2ccccc2)n1Cc1ccco1 | – | -3.38% (inactive)
COCCNc1cc(-c2c(C)noc2C)ncn1 | – | 2.69% (inactive)
CCN(CC)CCCCn1c(-c2ccccc2)nc2c(N3CCOCC3)nc(C)nc21 | – | -22.3% (inactive)
Cc1cccn2c(=O)c3cc(C(=O)NCc4ccccn4)n(C)c3nc12 | – | 27.5% (inactive)
CCNCCCNCCCNCCCNCC | – | 6.34% (inactive)
COCCn1nnnc1C(c1cc2ccc(OC)cc2[nH]c1=O)N1CCc2ccccc2C1 (configuration not stated) | – | -7.76% (inactive)
CC(C)c1ccc2c([Si](C)(C)C)c3c(nc2c1)-c1cccc(=O)n1C3 | – | 34.4% (inactive)
O=C(NCCc1ccc(Cl)cc1)C1CC(=O)N(C2CCCCC2)C1 (configuration not stated) | – | 3% (inactive)
Cc1ccc(OCC(=O)Nc2ccc(-c3nc4ncccc4o3)cc2)cc1 | – | -29.8% (inactive)
O=C(O)C1=CCCN(CCON=C(c2ccccc2)c2ccccc2)C1 | inactive | –
CCCc1[nH]nc2c1C(c1ccc(OC)c(Cn3nc(C)c(Br)c3C)c1)C(C#N)=C(N)O2 (configuration not stated) | – | -1.8% (inactive)

Compound | Potency | activity change, negative = inhibition
CCCCC/C=C/C=C/C=O | – | -1.37% (inactive)
Cc1ccc(-n2ncc3c(N4CCN(c5ccc(F)cc5)CC4)ncnc32)c(C)c1 | – | 9.76% (inactive)
CCOC(=O)c1sc(=S)n2c1[nH]c(=O)c1ccc(C(=O)OC)cc12 | 1 µM (active) | –
COc1ccc(-c2cc3ccc(OCc4nn[nH]n4)cc3oc2=O)cc1 | 3.16 µM (active) | –
CS(=O)(=O)N1CCC2(CC1)CN(Cc1ccccc1)C2 | – | 3.96% (inactive)
O=S(=O)(O)c1ccc(O)c2ncccc12.O=S(=O)(O)c1ccc(O)c2ncccc12.[Zn] | – | -19.7% [at 11.4 µM] (inactive)
C/C=C/C=C/C(=O)O | – | -5.22% (inactive)
Cc1cc(C)c2c(n1)nn1c(N3CCOCC3)cc(C)nc21 | 25.1 µM (active) | –
C[C@H](CCC(=O)NCC(=O)O)[C@H]1CC[C@H]2[C@H]3[C@@H](C[C@@H](O)[C@]12C)[C@]1(C)CC[C@H](O)C[C@@H]1C[C@@H]3O | – | 2.57% [at 25.6 µM] (inactive)
CCn1c(SCC(=O)NCC2CCCO2)nc2cc(S(=O)(=O)N3CCCCC3)ccc21 (configuration not stated) | – | -5.2% (inactive)
Cc1c(O)c(Br)c(C)c(O)c1Br (tested in a mixture with another compound) | 0.398 µM (active) | –
COC(=O)[C@@]1(Cc2ccc(F)cc2)[C@H]2c3cc(C(=O)N4CCCC4)n(Cc4ccc(OC(F)(F)F)cc4)c3C[C@H]2CN1C(=O)c1ccccc1 | – | 19.7% (inactive)
COc1cccc(Cn2c(=O)c(CCc3ccccc3)nc3cnc(N(C)C)nc32)c1 | – | 9.43% (inactive)
N#Cc1cccc(-c2nc3cnc(N4CCNCC4)nc3n(C3CC3)c2=O)c1 | – | 170% (inactive)
CC/C=C/C/C=C/C/C=C/CCCCCCCC(=O)OCC | – | -7.06% (inactive)
COc1ccc(N)c(OC)c1 | – | -0.0513% (inactive)
COc1ccc(-c2oc3cc(OC)ccc3c2C(=O)c2ccc(C#N)cc2)cc1 | – | 2.77% (inactive)
CS(=O)(=O)N1CCN(C(=O)c2cc3ccccc3oc2=O)CC1 | – | -7.15% (inactive)
COc1ccc(N2CCN(C(=O)CSc3ncnc4c3cnn4-c3ccc(OC)cc3)CC2)cc1 | – | -4.24% (inactive)
O=c1[nH]c(-c2cccs2)nc2ccccc12 | – | -19.2% (inactive)
Cc1nc2cnc(N3CCN(C)CC3)nc2n(CCC#N)c1=O | – | 46.9% (inactive)
Cc1nc2cnc(N3CCNCC3)nc2n(Cc2ccc(F)cc2)c1=O | – | -1.77% (inactive)
c1ccc(CSc2nnc(-c3ccco3)n2Cc2ccccc2)cc1 | – | 6.77% (inactive)
CC1CCN(C(=O)CSc2ccc3nnc(-c4cccc(F)c4)n3n2)CC1 | – | 1.29% (inactive)
CCCn1c(-c2ccc(F)cc2)nc2c(NCC3CCCN3CC)nc(C)nc21 (configuration not stated) | – | 7.86% (inactive)

Compound | Potency | activity change, negative = inhibition
Cc1nc2cnc(N3CCNCC3)nc2n(CCc2ccccc2)c1=O | – | 8.83% (inactive)
N#Cc1cc2[nH]c(=O)c(=O)[nH]c2cc1[N+](=O)[O-] | – | -19.4% (inactive)
CN(C)CCCCNC(=O)c1ccc(Cc2nc3ccccc3[nH]2)cc1 | – | 7.95% (inactive)
CC(C)[C@@H](CC(=O)N[C@@H]1CCNC[C@H]1C(=O)N[C@H](CC(=O)N[C@@H](CCC(=O)O)CC(=O)O)Cc1ccccc1)NC(=O)C[C@H](CO)NC(=O)[C@@H]1CNCC[C@H]1N | inactive | –
O=C(CCOc1ccccc1)NCc1ccccc1 | – | 11% (inactive)
Cc1nc2nc(SCC(=O)NCc3ccco3)nn2c(C)c1Cc1ccccc1 | – | -3.96% (inactive)
COc1ccc(-c2[nH]nc3c2C(c2ccncc2)C(C#N)=C(N)O3)cc1 (configuration not stated) | – | -18.9% (inactive)
COc1cccc(-c2nc(Nc3ccncc3)c3ccccc3n2)c1 | – | 9.47% (inactive)
CCOC(=O)c1cc2n(c1C)-c1ccccc1C2=O | – | 5.2% (inactive)
Cc1cccn2c(=O)c3cc(C#N)c(=O)n(CCCN4CCOCC4)c3nc12 | 31.6 µM (active) | –
CN(c1ccccc1)c1ccc(/C=c2\s/c(=C(/C#N)C(=O)C(C)(C)C)n(Cc3ccco3)c2=O)cc1 | – | -22.8% (inactive)
O=C(O)[C@@H](S)[C@H](S)C(=O)O | 1 µM (active) | –
CN1CCN(CC(=O)C23CC4CC(CC(C4)C2)C3)CC1 | – | 1.99% (inactive)
CN1C(=O)c2ccc(NC(=O)C3CCCCC3)cc2C1=O | – | 3.73% (inactive)
O=C(CS(=O)(=O)Cc1ccccc1)NCC1CCCO1 (configuration not stated) | – | 3.24% (inactive)
O=C(O)[C@@H]1[C@@H](C(=O)O)[C@]23C[C@@]2(C(=O)O)[C@]2(C(=O)O)CCC3=C3CCCC312 | – | 14.2% [at 11.4 µM] (inactive)
CCn1c(CNC(=O)c2ccc(OC)c(OC)c2)nnc1SCC(=O)Nc1ccccc1 | – | 17.2% (inactive)
CCOC(=O)c1cc2n(c1N)-c1ccccc1C2=O | – | -21.5% (inactive)
CC(=O)N1CCC2(CC1)CCN(c1ccncc1)CC2 | – | -5.97% (inactive)
O=C(CSC1=Nc2ccccc2C2=NC(c3ccccc3)C(=O)N12)NCC1CCCO1 (configuration not stated) | 31.6 µM (active) | –
O=c1c(-c2ccccc2)coc2c(CN3CCOCC3)c(O)ccc12 | – | -0.694% (inactive)
NS(=O)(=O)c1ccc(CCNC(=O)Nc2ccc(Cl)cc2)cc1 | – | 16% [at 11.4 µM] (inactive)
